Bioassay records deposited in PubChem by National Center for Advancing Translational Sciences (NCATS).
MLL CXXC-DNA inh: MLL CXXC-DNA interaction inhibition; Q03164; MLL-CXXC / FITC-HOXA9 DNA fluorescence polarization; Potency, µM (doses to about 115 µM), hits mostly inhibitors; actives 0.037% (n = 290,000); AID 2662; active means well fitted inhibition curve with a large enough effect in the polarisation, with a control signal flat, not every such curve was filed as active; inconclusive means small, poorly fitted or top-dose-only effect, or effect the other way, or a change in a side signal; inactive means no such curve, though single readings can be large or run the other way; the % refers to the polarisation
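Steps: dispense CXXC domain solution (7 uM) → pin compounds or unlabeled HOX-A9 DNA control → 5 min ambient → add FLSN-HOX-A9 solution (50 nM) → spin → 30 min ambient → fluorescence polarization. Tris pH 7.5/NaCl/DTT/BSA buffer.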
Menin MLL FP TR: menin-MLL binding inhibition, Texas Red mutant peptide; Menin + Texas Red MLL mutant peptide, fluorescence polarization; O00255; AID 1768; Potency, µM (doses to about 61.6 µM), most hits filed as inhibitors; actives 0.23% (n = 270,000); active means well fitted inhibition curve with a large enough effect in the polarisation, with a control signal flat, not every such curve was filed as active; inconclusive means small, poorly fitted or top-dose-only effect, or effect the other way, or a change in a side signal; inactive means no such curve, though single readings can be large or run the other way; the % refers to the polarisation
Epigenetic reg: derepresses silenced GFP reporter in murine cells; AID 1865; actives 0.2% (n = 280,000); Potency, µM (top dose mostly 53.9 µM), usual class: activators; murine LDR cells, GFP reporter derepression, 30 h; active means well fitted activation curve with a large enough effect; inconclusive means small, poorly fitted or top-dose-only effect; further: nearly all actives have a fitted effect of over 60% in size
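In this reporter-derepression format, murine cells bearing a silenced integrated CMV-GFP locus incubate with test compound (30 h, 37 C), then are washed and imaged; fluorescent objects of 20–120 um count as induced cells.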
ClpP mod: qHTS Assay for Activators of ClpP. AID 651965, 2013. purified B. subtilis ClpP, FRET peptide cleavage, 20 min. actives 1.9% (n = 340,000). ATP-dependent Clp protease proteolytic subunit (Bacillus subtilis (strain 168)), P80244. Potency, µM (top dose mostly 57.5 µM); active means well fitted falling curve with a large enough effect; inconclusive means small, poorly fitted or top-dose-only effect; inactive means no such curve, though single readings can be large or run the other way; further: the source files actives as falling curves though it sought activators and does not explain the sign; nearly all actives have a fitted effect of over 65% in size
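FRET quenching reversal measured ClpP activation: 10 microg/mL B. subtilis ClpP at pH 8 with the FRET-FV decapeptide, read at 430 nm after 320 nm excitation. The 20-min minus 0-min signal was scaled between DMSO/no-enzyme wells and ADEP (5.8 microM final).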
PINK1 expr mod: changes PINK1 expression. PINK1 immunofluorescence, high-content cytometry, 24 h. actives 0.2% (n = 410,000). Potency, µM (titrated, usually from 76.6 µM), usual class: activators; active means well fitted activation curve with a large enough effect; inconclusive means small, poorly fitted or top-dose-only effect; cell line not stated here; further: nearly all actives have a fitted effect of over 65% in size
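Stable cell line treated 24 h with compounds at 5 concentrations (CCCP controls), then fixed and immunostained for PINK1 plus nuclear and cell stains; PINK1 immunofluorescence quantified by laser-scanning microplate cytometry.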
Menin MLL FP FL: displaces fluorescein MLL peptide from human menin | Fluorescence polarization, fluorescein-MLL peptide displacement from menin | FP activity change, % at 61.4 µM | 290,000 tested, under 10 active | AID 1766; active means well fitted curve in the direction sought with a large enough effect in the polarisation, not every such curve was filed as active; inconclusive means small, poorly fitted or top-dose-only effect, or effect the other way, or a change in a side signal; inactive means no such curve, though single readings can be large or run the other way; the % refers to the polarisation
Numbers stand for hits; - = inactive; ? = inconclusive; . = no result shown; ! = not active in a repeat. Shown are actives, neighbours in structure and some others; about 1.9% of the full set was active somewhere.

SMILES	MLL CXXC-DNA inh	Menin MLL FP TR	Epigenetic reg	ClpP mod	PINK1 expr mod	Menin MLL FP FL
COC(=O)c1c(OCc2ccccn2)cc(=O)n2c1CCN(Cc1cccc(C(F)(F)F)c1)CC2	.	.	.	.	-	.
CC1CN(Cc2cccn2-c2cccnc2)Cc2cc(Cl)ccc2O1 (configuration not stated)	.	.	.	.	-	.
CSc1nsc(/C=C/Nc2ccc(F)cc2)c1C#N	-	?	10µM	-	-	?
CCOCCCn1c(=NC(=O)c2cccnc2)c(C(=O)OCC)cc2c(=O)n3ccccc3nc21	-	-	-	20µM!	-	-
CC(=O)c1ccc(F)c(-c2cc(C)cc3c2OC(CNC(=O)C2CCCCN2C)C3)c1 (configuration not stated)	.	.	.	.	-	.
CC(=O)Nc1ccc(C(=O)Nc2nc(-c3cccnc3)cs2)cc1	-	-	-	11µM	-	-
Cc1ccc(-c2cc(C(=O)N3CCCC(C(F)(F)F)C3)c3ccccc3n2)o1 (configuration not stated)	.	.	.	16µM	-	.
COc1ccccc1-c1csc(NC(=O)c2cc(-c3cccs3)nc3ccccc23)n1	-	8.91µM	-	-	-	-
COc1cccc(CN2C(=O)NC(C)(C3CCN(Cc4cc(F)cc(F)c4)CC3)C2=O)c1OC (configuration not stated)	.	.	.	.	-	.
COc1ccc(S(=O)(=O)Nc2ccccc2C(=O)O)cc1	.	.	-	.	.	.
O=C(c1cccc(NS(=O)(=O)c2ccccc2)c1)N1CCCC1	-	.	.	-	-	.
O=C(O)c1cc(S(=O)(=O)O)ccc1O	-	-	-	20µM	-	-
CCC(C)NC(=O)/C(=C/c1ccco1)c1ccccc1 (configuration not stated)	-	-	-	25µM	-	-
COc1ccc(-n2c(CNC(=O)c3cccc(OC)c3OC)nnc2SC)cc1	.	.	.	.	-	.
CCCCN(C)C1=CC2=CC(=C(C#N)C#N)CCC2CC1 (configuration not stated)	?	?	?	.	12.6µM	?
O=c1oc2ccccc2n1CCn1c2ccccc2c2nc3ccccc3nc21	-	-	-	-	-	-
Cc1c(NC(=O)COC(=O)c2cc(-c3ccc(-c4ccccc4)cc3)nc3ccccc23)c(=O)n(-c2ccccc2)n1C	-	-	-	10µM	-	-
CSc1nccc(-c2cc(Cl)c3c(c2)CC(CNC(=O)c2nonc2C)O3)n1 (configuration not stated)	.	.	.	.	-	.
Cc1cc(C)c(NC(=S)N(CCN(C)C)C(C)c2cccnc2)c(C)c1 (configuration not stated)	-	-	-	16µM	-	-
COC(=O)c1cc2c(C)c(C)c3ccccn3c-2c1C(=O)OC	?	-	?	-	-	?
CNC(=S)NNC(=O)Cc1ccc(OC)cc1	-	.	-	28.2µM	-	-
COC(=O)C1=C(C)NC2=C(C(=O)CC(C)(C)C2)C1c1ccccn1 (configuration not stated)	-	-	-	28.2µM	.	-
CC(Oc1ccccc1F)C(=O)Nc1ccc(-c2nc3ccccc3s2)cc1 (configuration not stated)	.	.	-	3.2µM	-	.
Cc1cccnc1NCC(O)COc1ccccc1 (configuration not stated)	-	-	-	28.2µM	-	-
CCC1CN(CC(=O)NCc2ccc3c(c2)OCO3)Cc2ccc(Cl)cc2O1 (configuration not stated)	.	.	.	.	-	.
SMILES	MLL CXXC-DNA inh	Menin MLL FP TR	Epigenetic reg	ClpP mod	PINK1 expr mod	Menin MLL FP FL
O=c1c2c(nc(NCCO)n1CC1CCCCC1)-c1ccccc1CC21CCCC1	-	-	-	28.2µM	-	-
O=C(Nc1ccc(Cl)cc1)c1cccc(N2C(=O)C3C4CCC(C4)C3C2=O)c1 (configuration not stated)	-	?	-	-	-	-
COC(=O)CSc1nc(-c2ccccc2)cc(-c2ccco2)c1C#N	-	?	-	25µM	-	-
COc1cccc(C(C)(O)c2nc(-c3ccc(F)cc3OC)cs2)c1 (configuration not stated)	.	.	.	-	-	.
COCCNc1cc(C)nc2cc(-c3ccc(C)cc3)nn12	-	-	-	.	-	-
Cc1nc(NC(=O)c2ccccc2)sc1-c1cc(C(=O)NCCO)nn1Cc1ccccc1	.	.	.	-	.	.
COc1ccc(-c2cc(=O)n(-c3ccc([N+](=O)[O-])cc3)[nH]2)cc1	-	?	-	28.2µM	?	-
CCSc1nnc(NC(=O)Nc2cccc(C)c2)s1	-	.	-	.	13µM	-
O=S(=O)(Cc1ccccc1)C1CCCCC1O (configuration not stated)	-	.	-	14.1µM	-	-
N=c1c(C(=O)NC2CCCC2)cc2c(=O)n3ccccc3nc2n1C1CCCC1	-	-	-	3.16µM	.	-
COC(=O)c1cc2c(ccn2-c2ccc(F)cc2)n1CC(=O)OC(C)C	-	-	-	-	-	-
O=C(Nc1sc2c(c1-c1nc3ccccc3[nH]1)CCCC2)C1CCCC1	-	?	-	10µM	-	-
Oc1cc(NCc2cccnc2)ccc1-c1nc2ccccc2o1	-	?	-	35µM	-	-
COc1ccccc1C1CN(CCNC(=O)c2sccc2Cl)Cc2ccccc2O1 (configuration not stated)	.	.	.	.	-	.
COC[C@H]1CCCN1c1ccc2c(c1)O[C@@H](COCc1ccccc1)CN([C@H](C)c1ccccc1)S2(=O)=O	.	.	.	5.6µM	-	.
C(=Nc1cccc2c(N=Cc3ccco3)cccc12)c1ccco1	-	?	-	-	-	?
c1ccc2c(c1)NC(c1ccncc1)n1c-2nc2ccccc21 (configuration not stated)	-	-	-	28µM	-	-
CCN(CC)CCN1C(=O)c2ccccc2NC1c1cc(OC)c(OC)c(OC)c1 (configuration not stated)	-	-	-	13µM	.	-
COc1ccc(N2CCN(Cc3cc(=O)oc4cc(-c5ccccc5)c(O)cc34)CC2)cc1	-	?	-	31.6µM	-	-
CC(=O)NCCC(=O)Nc1sc2c(c1-c1nc3ccccc3[nH]1)CCCC2	-	-	-	?	-	-
Cc1cc(NC(=O)c2ccccc2NS(=O)(=O)c2c(C)c(C)cc(C)c2C)no1	-	?	-	28µM	-	-
COc1ccc(S(=O)(=O)N2CCOCC2)cc1NC(=O)COC(=O)C1CCC1	.	.	.	35.5µM	-	.
CC1CCCN(C2(O)C(=O)Nc3ccc(Cl)cc32)C1 (configuration not stated)	-	-	.	-	-	-
COc1cc2c(cc1OC)C(c1cc3ccc(C)cc3[nH]c1=O)N(C(=O)c1ccco1)CC2 (configuration not stated)	-	?	.	.	-	-
COCC(=O)Nc1cc(Sc2ccccc2)ccc1N=C(NC(=O)OC)NC(=O)OC	-	-	.	.	.	-
C=CC(C1=CC(=O)C(OC)=C(OC)C1=O)c1ccccc1 (configuration not stated)	.	-	-	.	-	-
C(/Oc1ccccc1)=C1\Nn2c(nnc2-c2cc(-c3ccccc3)n[nH]2)S1	.	.	.	-	-	.
